Out of some 220,000 compounds screened, about 370 (0.17%) were called active. Many of the other results were omitted from the sample, so actives are more common in it than they were. Values without a mark were called inactive.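 How the source made its calls: active means inhibition above the mean inhibition of all tested compounds plus 3 SD, set separately per screening campaign (cut at about 2.9% in these data); inactive means the rest.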

As a reminder, the inhibition is the change of the read-out against control, counted positive when it falls.

Eukaryotic translation initiation factor 2-alpha kinase 3 (Homo sapiens), sequence (Q9NZJ5 whole entry, looked up, the tested form may be a part): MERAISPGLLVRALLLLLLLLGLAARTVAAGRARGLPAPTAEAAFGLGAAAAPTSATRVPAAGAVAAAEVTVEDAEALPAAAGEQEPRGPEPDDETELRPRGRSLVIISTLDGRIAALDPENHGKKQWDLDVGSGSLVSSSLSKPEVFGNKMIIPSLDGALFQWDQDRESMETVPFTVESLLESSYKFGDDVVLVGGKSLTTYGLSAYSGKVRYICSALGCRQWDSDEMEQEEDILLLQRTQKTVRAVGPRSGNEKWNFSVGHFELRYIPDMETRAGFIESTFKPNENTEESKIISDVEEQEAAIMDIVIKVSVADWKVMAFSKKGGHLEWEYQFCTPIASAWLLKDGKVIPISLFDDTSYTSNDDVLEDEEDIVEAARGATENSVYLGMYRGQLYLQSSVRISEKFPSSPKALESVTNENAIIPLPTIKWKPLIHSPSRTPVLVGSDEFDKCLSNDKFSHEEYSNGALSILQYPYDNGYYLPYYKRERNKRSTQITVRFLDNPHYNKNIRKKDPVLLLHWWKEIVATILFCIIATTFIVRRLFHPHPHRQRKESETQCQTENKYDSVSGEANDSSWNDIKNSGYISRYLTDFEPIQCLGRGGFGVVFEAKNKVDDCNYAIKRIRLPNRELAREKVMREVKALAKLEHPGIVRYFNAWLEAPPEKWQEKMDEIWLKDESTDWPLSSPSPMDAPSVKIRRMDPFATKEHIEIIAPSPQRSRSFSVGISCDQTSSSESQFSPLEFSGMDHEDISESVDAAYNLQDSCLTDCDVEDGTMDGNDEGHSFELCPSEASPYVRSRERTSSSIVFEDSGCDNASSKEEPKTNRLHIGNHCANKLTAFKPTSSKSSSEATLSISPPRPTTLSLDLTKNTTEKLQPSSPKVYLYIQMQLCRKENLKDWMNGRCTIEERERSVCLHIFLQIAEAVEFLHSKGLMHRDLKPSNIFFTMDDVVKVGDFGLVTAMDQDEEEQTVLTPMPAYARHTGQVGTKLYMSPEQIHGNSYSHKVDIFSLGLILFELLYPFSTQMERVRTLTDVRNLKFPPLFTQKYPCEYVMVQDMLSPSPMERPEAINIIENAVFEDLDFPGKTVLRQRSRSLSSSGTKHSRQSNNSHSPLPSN

The test has as its target Eukaryotic translation initiation factor 2-alpha kinase 3 (Homo sapiens) (UniProt Q9NZJ5). As to the kind of experiment: block of dimerizer-induced PERK translation repression, primary screen, PERK inhibitor project, CHO PERK-DD cells, SEAP luminescence, HTS (AID 1416).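 Further: PERK kinase domain activated by AP20187 dimerizer at 100 nM; 0% = DMSO with dimerizer and 100% = rapamycin at 8.4 µM.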 Conditions: CHO PERK-DD fusion, SEAP luminescence translation reporter; at 5.6 µM; active compounds read high.
On to `Cc1ccc(C(C)(C)C)c(OCCCCN2CCCC2)c1`, for which the inhibition was -1.02%.

`COc1ccc2[nH]c3ccc(OC)cc3c2c1`: the inhibition was -0.09%.

For the compound `O=C(Nc1ccccc1)O/N=C1/CCCc2occc21`, the inhibition was 0.48%.

With `O=C1CCC(=O)N1c1ccc(NCCc2ccccc2F)c([N+](=O)[O-])c1`, the inhibition is -0.58%.

In the case of `CCOc1c(Br)cc(/C=C2\C(=O)N(CCC#N)N=C2C)cc1OC`, the inhibition is 1.06%.

Take `CC(CC(=O)Nc1ccccc1)n1ccnc1` (configuration not stated): the inhibition was 0.1%.

For the compound `COc1ccc2[nH]c(=S)cc(C)c2c1`, the inhibition is 3.26% (active).

With `O=C(NCCc1ccc(F)cc1)c1n[nH]c2ccccc12`, the inhibition was 0.75%.

Take `CCOC(=O)CN1C(=O)N[C@@H](c2ccc(Br)cc2)C(C(C)=O)=C1C`: the inhibition was 0.08%.

Regarding `Cn1nccc1NS(=O)(=O)c1ccc(F)cc1`, the inhibition is 0.14%.

On to `O=C(O)CCCC(=O)Nc1ccccc1-n1ccnc1`, for which the inhibition was 3.15% (active).

In the case of `CSc1ccc(NC(=O)/C=C/C(=O)O)cc1`, the inhibition is 0.87%.

Consider `O=C1C(Cc2ccc(O)cc2)NC(=S)N1Cc1ccccc1` (configuration not stated), for which the inhibition is 3.13% (active).

As for `CCOC(=O)c1ccc(NC(=O)c2cc(=O)[nH]c3ccccc23)cc1`, the inhibition was 0.84%.

`CCOCCCNC(=O)Cc1cc(=O)[nH]c(=O)[nH]1`: the inhibition is 3.08% (active).

Turning to `CC(C)CNC(=O)CC(NCC(C)C)C(=O)O` (configuration not stated), the inhibition is 0.39%.

On to `COc1cccc(C2SCC(=O)N2c2cccc(C)c2)c1OC` (configuration not stated), for which the inhibition is 0.28%.

Regarding `Cc1ccoc1C(=O)Nc1cccc(Oc2ccccc2)c1`, the inhibition was -1%.

`Cc1cc(S(=O)(=O)NC2CCCCC2)ccc1OCC(=O)NCc1cccnc1`: the inhibition was 0.23%.

In the case of `O=c1[nH][nH]c(=O)c2cc(N3CCCC3)ccc12`, the inhibition was 0.69%.

Take `O=C(c1cccc(S(=O)(=O)N2CCCC2)c1)N(Cc1ccco1)C1CCS(=O)(=O)C1` (configuration not stated): the inhibition was 0.31%.

On to `COC(=O)[C@H](C)NC(=O)Nc1ccc(OC(F)(F)F)cc1`, for which the inhibition is -0.1%.

Regarding `C#CCNC(=O)C1=C[C@@H](c2ccccc2)[C@H](CCCO)[C@@H](OCC)O1`, the inhibition is 0.82%.

For the compound `Cc1cc(NC(=O)CCC(=O)N(CC(=O)NCC2CCCO2)c2ccccc2C)no1` (configuration not stated), the inhibition was 0.7%.

Regarding `Cc1cc(Cl)ccc1OCCCC(=O)NCc1ccccn1`, the inhibition was 0.34%.

As for `COc1ccc(CC(NC(C)=O)C(=O)NC2CCN(C(=O)c3ccc(OC)c(OC)c3)CC2)cc1OC` (configuration not stated), the inhibition was 0.49%.

`COCCNC(=O)CN(C(=O)CCC(=O)Nc1cc(C)on1)c1ccc(C)cc1C`: the inhibition was 3.05% (active).

Regarding `CCc1cc(CNC(=O)CC2C(=O)NCCN2CC2CCCCC2)on1` (configuration not stated), the inhibition is -0.53%.

Consider `N#Cc1c(NCCO)ccc([N+](=O)[O-])c1NCCO`, for which the inhibition was 3.54% (active).

As to `COc1ccc(-n2c(C)nn(CC3CC3)c2=O)cc1`, the inhibition was 0.52%.

As for `OCCN1CCN(C(=S)c2ccc(-c3ccccc3)cc2)CC1`, the inhibition was 0.18%.

For the compound `CC(CO)(CO)NC(=O)c1ccc(=O)[nH]n1`, the inhibition is 1.5%.

These data come from PubChem BioAssay AID1416 (The Scripps Research Institute Molecular Screening Center, 2008).
